Screens as filed in PubChem BioAssay.
HP1b binding inh: HP1-beta chromodomain-methylated histone interaction inhibition; AlphaScreen HP1-beta / biotin-H3K9me3 peptide binding; Potency, µM (highest dose often 114 µM), for the others: top-dose activity change, negative = inhibition, hits mostly inhibitors; 390,000 compounds, 0.56% hits; AID 540317; also: potency is read from the fitted curve at half-maximal effect; nearly all actives have a fitted effect of over 70% in size
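Compound inhibition of the preformed complex between 50 nM HP1-beta and 50 nM biotinylated H3K9me3 peptide was read by AlphaScreen. Buffer was PBS pH 7.4 with 0.01% Tween-20. Incubations ran 30 min at room temperature, with 10 ug/mL donor/acceptor beads.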
CtBP-E1A inh: CtBP/E1A binding inhibition; AlphaScreen GST-E1A/His-CtBP binding, 1536-well; hits give low values; activity change, % (concentration not given with the values); AID 651724; 340,000 compounds, 0.49% hits; in the data active = activity change below about -65%; inconclusive = mostly about -30% to -63%; also: % is scaled to controls: 0 for no effect and ±100 for the full control effect
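In 5 uL wells, 23 nL compound meets equimolar GST-E1A and His-CtBP (5X stock 125 nM each) for 2 h, 37 °C. Beads (5X, 50 ug/mL) then 1 h, 37 °C, dark.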
Six1-Eya2 blk: blocks human Six1 binding to Eya2. Q15475+O00167. AlphaScreen GST-Six1/His-Eya2 binding, biochemical; hits give low values. activity change, % (no concentration beside the values). 360,000 compounds, 0.56% hits. AID 651725; in the data active = activity change below about -65%; inconclusive = mostly about -30% to -63%; also: % is scaled to controls: 0 for no effect and ±100 for the full control effect
Target sequence (O00167 whole entry, looked up): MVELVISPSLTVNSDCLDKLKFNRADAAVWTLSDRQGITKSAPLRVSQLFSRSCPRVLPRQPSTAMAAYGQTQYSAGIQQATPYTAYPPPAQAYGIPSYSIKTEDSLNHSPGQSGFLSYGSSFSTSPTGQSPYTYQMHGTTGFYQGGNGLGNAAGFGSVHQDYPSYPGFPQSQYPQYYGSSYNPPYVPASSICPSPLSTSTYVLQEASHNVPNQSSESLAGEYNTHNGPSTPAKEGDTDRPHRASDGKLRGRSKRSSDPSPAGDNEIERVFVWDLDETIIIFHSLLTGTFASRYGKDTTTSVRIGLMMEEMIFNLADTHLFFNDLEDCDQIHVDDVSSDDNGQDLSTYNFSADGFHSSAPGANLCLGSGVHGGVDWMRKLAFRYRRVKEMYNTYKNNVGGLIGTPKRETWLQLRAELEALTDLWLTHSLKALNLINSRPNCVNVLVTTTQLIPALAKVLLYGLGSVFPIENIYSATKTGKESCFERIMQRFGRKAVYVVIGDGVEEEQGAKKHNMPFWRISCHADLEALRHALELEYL
Target sequence (Q15475 whole entry, looked up): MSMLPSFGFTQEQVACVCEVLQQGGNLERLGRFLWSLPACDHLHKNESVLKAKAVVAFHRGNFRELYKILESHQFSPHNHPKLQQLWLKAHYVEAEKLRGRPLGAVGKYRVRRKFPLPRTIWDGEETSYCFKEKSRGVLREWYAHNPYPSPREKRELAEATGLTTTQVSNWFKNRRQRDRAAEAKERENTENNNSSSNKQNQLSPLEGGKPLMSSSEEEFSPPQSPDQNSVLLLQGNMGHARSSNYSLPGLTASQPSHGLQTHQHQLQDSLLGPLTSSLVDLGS
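Homogeneous AlphaScreen proximity assay pairing GST-Six1 with His-tagged Eya2 (added as 5X mix: 250 nM and 500 nM) in 50 mM Tris pH 8.0, 300 mM NaCl, 1 mM TCEP. Glutathione donor and nickel acceptor beads; 1 h, 37 °C, dark.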
JMJD2A Tudor inh: JMJD2A Tudor domain (human) inhibition | AlphaScreen JMJD2A-Tudor / H3K4me3 peptide binding | Potency, µM (top dose mostly 114 µM), for the others: at the highest dose activity change, negative = inhibition, actives largely listed as inhibitors | 390,000 compounds, 4.4% hits; also: potency is read from the fitted curve at half-maximal effect; % is scaled to controls: 0 for no effect and ±100 for the full control effect; nearly all actives have a fitted effect of over 50% in size
G9a inh: G9a (human) methyltransferase inhibition. Q96KQ7. G9a H3K9 monomethylation, AlphaScreen, 2 h. Potency, µM (doses to about 102 µM), without a hit: top-dose activity, negative = inhibition, usual class: inhibitors. 350,000 compounds, 8.8% hits. AID 504332; also: potency is read from the fitted curve at half-maximal effect; % is scaled to controls: 0 for no effect and ±100 for the full control effect; nearly all actives have a fitted effect of over 75% in size
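Using a bead-based AlphaScreen, monomethylated H3K9 product from 2 h room-temperature reactions (G9a 20 nM, peptide 500 nM, SAM 20 uM) was detected with 0.5 ug/mL rabbit anti-H3K9me1 antibody.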
BAZ2B inh: inhibitors of human BAZ2B bromodomain | Q9UIF8 | AlphaScreen BAZ2B-H3K14Ac peptide displacement | Potency, µM (series often up to 114 µM), for the others: at the top dose activity change, negative = inhibition, usual class: inhibitors | 360,000 compounds, 4.4% hits | AID 504333; also: potency is read from the fitted curve at half-maximal effect; % is scaled to controls: 0 for no effect and ±100 for the full control effect; nearly all actives have a fitted effect of over 60% in size
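In this displacement format the biotinylated H3(5-23) peptide acetylated at Lys14 serves as ligand at 50 nM, with BAZ2B at 50 nM in PBS pH 7.4 containing 0.01% Tween-20. Donor and acceptor beads are 10 ug/mL final.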
Starred values were filed as active, the others as inactive; ? = inconclusive; · = no result given; [ ] = dose if it differs, or a comment. Hits are enriched below; roughly 10% of the tested compounds scored in any of these assays. Unless noted, calls follow the shape of the dose curve; as a rule, active = well fitted inhibition curve with a large enough effect; inconclusive = small, poorly fitted or top-dose-only effect; inactive = no such curve, though single readings can be large or run the other way.

SMILES	HP1b binding inh	CtBP-E1A inh	Six1-Eya2 blk	JMJD2A Tudor inh	G9a inh	BAZ2B inh
O=C(CCS(=O)(=O)c1ccc(Br)cc1)NC1CCCC1	-28%	7	-10	50µM*	45µM*	50µM*
CCc1ccc(-n2nc(C)c3c(C(=O)Nc4cccc(C(F)(F)F)c4)cc(C)nc32)cc1	99%	·	·	30%	32%[59 µM]	32%[57.1 µM]
CCOc1ccc(NC(=O)c2c(NCc3sccc3C)sc3c2CCCCC3)cc1	-22%	·	·	?	8.9µM*	-38%
Cc1ccc(S(=O)(=O)NN2C(=O)/C(=C/c3cccn3C)SC2=S)cc1	·	·	·	·	45µM*	50µM*
COc1cccc(Cn2c(=O)c(-c3cccs3)nc3cnc(OC)nc32)c1	·	·	·	·	2%[0.501 µM]	·
CC(C)(C)n1nnnc1C(c1cc2ccccc2o1)N1CCN(C(=O)OCc2ccccc2)CC1 (centres undefined)	·	-2	-9	·	·	·
COc1ccc(N=Cc2nc(-c3ccccc3)oc2OC(=O)c2ccccc2)cc1	78%	·	4	17%	14%[59 µM]	9%
CSc1cccc(NC(=O)/C=C/c2ccccc2)c1	54%	0	0	-2%	-13%[59 µM]	-34%
CN1CCN(C2=Cc3cc(Cl)ccc3Sc3cc(F)ccc32)CC1	-46%	-24	-21	56µM*	13µM*	22µM*
COc1ccc(CCNC(=O)Cn2cc(S(=O)(=O)Cc3ccc(F)cc3)c3ccccc32)cc1OC	7%	·	·	-22%	4%[59 µM]	-3%
COc1ccc(NC(=O)C(Cc2c[nH]c3ccccc23)NC(=O)OC(C)(C)C)cc1 (centres undefined)	-6%	·	·	-34%	-37%[59 µM]	?
COc1cccc(OCC(O)CN2CCC(CN3C(=O)c4cccc5cccc(c45)C3=O)CC2)c1 (centres undefined)	-7%	-23	-22	?	?	?
Cc1ccc(N2CC(NC(=O)c3cc4ccccc4o3)CC2=O)cc1C (centres undefined)	14%	·	·	-10%	9%[59 µM]	-14%
Cc1cc(C)cc(NC(=O)CSc2nccn2-c2ccccc2)c1	13%[57 µM]	·	·	?	?	?
O=[N+]([O-])c1ccc(OCc2n[nH]c(=S)n2-c2ccccc2)cc1	5%	7	5	45µM*	3.5µM*	-25%
COc1ccc(C2Nc3ccccc3C(=O)N2Cc2ccccc2)cc1COc1ccc([N+](=O)[O-])cc1 (centres undefined)	7%[57 µM]	·	·	-17%[57.1 µM]	·	·
Cc1nncn1-c1ccc(C(=O)Nc2cc(F)ccc2F)cc1	23%[57 µM]	·	·	4%	4%[59 µM]	11%
CCCNC(=O)Nc1ccccc1SC	20%	·	-3	-16%	40µM*	-18%
Cc1cc(/C=C2/C(=N)N3C(=NC2=O)SN=C3S(C)(=O)=O)c(C)n1-c1ccccc1F	-12%	4	-8	?	50µM*	45µM*
CSc1ccc(CN2CCC2(C)C(=O)NC2CCN(Cc3ccccc3)CC2)cc1 (centres undefined)	·	-10	-15	·	·	·
O=C(OCC1OC(n2cc(Br)c(=O)[nH]c2=O)C(Br)C1O)c1ccccc1 (centres undefined)	37%	·	0	2%	-12%	8%
COc1ccc(Br)cc1CNC(C)c1ccccc1 (centres undefined)	40%	1	4	-25%	-10%[59 µM]	-3%
Cc1ccc(S(=O)(=O)N(C)/N=C/c2ccc(C(=O)O)cc2)cc1	42%	·	-2	-7%	45µM*	-2%
O=C1NC(=S)S/C1=C/c1ccc(OC(=O)c2ccco2)cc1	-7%	-15	-3	?	-3%	79µM*
Cc1c(C)n(CCc2ccccc2)c2ncnc(NCCO)c12	-22%	·	-16	-32%	-31%[2.33 µM]	?
SMILES	HP1b binding inh	CtBP-E1A inh	Six1-Eya2 blk	JMJD2A Tudor inh	G9a inh	BAZ2B inh
CCOc1ccc(C(=O)N/N=C/c2ccc(-c3ccc(S(=O)(=O)Nc4ncccn4)cc3)o2)cc1	-6%	?	?	89µM*	-7%[12.7 µM]	79µM*
O=C(Nc1ccc(SC(F)F)cc1)c1cc(-c2ccc3c(c2)OCCO3)on1	5%	·	·	-12%	0%[59 µM]	-9%
COc1ccc(OC)c(C(O)c2coc3ccc(O)c(CN4CCOCC4)c23)c1 (centres undefined)	5%	2	-2	89µM*	8%[59 µM]	-23%
O=c1c(/C=N/N2CCOCC2)c(C(F)(F)F)[nH]n1-c1ccccc1	0%	·	-2	-21%	40µM*	-35%
Cc1cccc(N2CCN(C(=O)Nc3ccc(F)cc3)CC2C)c1 (centres undefined)	32%	·	·	-17%	1%[59 µM]	-2%
COc1ccccc1OCCn1ccnc1	?	1	-1	3.5µM*	·	?
CC(C)NCc1cc(Br)ccc1OCc1ccccc1	34%	·	2	-5%	-37%	-1%
Cc1cc(OCC(=O)N2CCCC2)cc(C)c1Cl	39%	3	-1	13%	1.3µM*	12%
COc1ccc(OCc2nnc(SCC(=O)NC3CCCCC3)o2)cc1	9%	-2	-15	?	28%	3%
CCOC(=O)c1c(NC(=O)CSc2cccc[n+]2[O-])sc(C(=O)Nc2ccccc2)c1C	33%	-16	-16	-3%	45µM*	0%
Cn1c(C2CCCN2C(=O)OC(C)(C)C)n[nH]c1=S (centres undefined)	7%	-9	-3	45µM*	22µM*	-7%
CC(C)Cn1c(-c2ccc(Br)o2)n[nH]c1=S	29%	7	1	4%	1.8µM*	-9%
Cc1ccc(NC(=O)Cn2c(=O)n(CCC(=O)N3CCc4ccccc4C3)c(=O)c3ccccc32)cc1	9%	·	·	-11%	-5%[59 µM]	4%
O=C1NC[C@@H](CCCCN2C[C@H](Cc3ccccc3)N(CC3CCCCC3)C(=O)C2=O)N(CCc2ccccc2)C1=O	·	0	1	·	·	·
COc1cc(NC(=O)c2c(-c3ccc(C)cc3)nnc3ccccc23)cc(OC)c1OC	20%	·	·	-3%	11%[59 µM]	-1%
CSc1ncccc1C(=O)NNc1cc(Cl)ccc1Cl	31%	6	1	-7%	45µM*	-3%
O=C(OCC(=O)N1CCN(C(=O)c2ccco2)CC1)c1ccccc1NCCO	-2%	0	2	32µM*	4%[0.501 µM]	?
NC(=O)c1cc(-c2ccccc2)nc(N2CCOCC2)n1	32%	-21	-21	11%	21%[59 µM]	-2%
Cc1noc(C)c1C(=O)N1CCC2(CC1)CN(C(=O)Nc1cccc(F)c1)C2	·	·	·	·	-14%[12.7 µM]	·
CCc1ccc(OCC(=O)N/N=C2\CC(=O)c3ccccc32)cc1	·	·	·	·	13µM*	-29%
CCOC(=O)c1ccc(NC(=O)C2COc3ccccc3O2)cc1 (centres undefined)	69%	15	-4	8%	-9%	8%
O=C1NC(c2cccc3ccccc23)Nc2ccc(Cl)cc21 (centres undefined)	81%	11	1	-1%	·	·
